This is an account of results in PubChem BioAssay AID504682 (Southern Research Specialized Biocontainment Screening …, 2011).

SMILES strings stand for the structures. Entries with a potency or affinity are not part of this list. The source made the active and inactive calls. The rule behind the calls is not given here.

A short description of this test: cytotoxicity control, cell-based, set 2 (AID 504682). As to conditions: HepG2 cytotoxicity; series mostly up to 50 µM; viability: at the top concentration.
In the case of `Cc1ccc(NC(=O)COC(=O)CCc2c[nH]c3ccccc23)cc1[N+](=O)[O-]`, the “viability” value is 97.8% (inactive).

Consider `COC(=O)CCc1nc2c(C#N)c(-c3ccc(Cl)cc3)ccn2n1`, for which the “viability” value was 98.8% (inactive).

Take `CCn1c2ccccc2c2cc(NC(=O)CSc3nc(C)cc(=O)[nH]3)ccc21`: the “viability” value was 83.2% (inactive).

On to `Cc1cc(=O)[nH]c(SCC(=O)Nc2ccccc2)n1`, for which the “viability” value is 92.8% (inactive).

For the compound `O=C(CSc1nccc(=O)[nH]1)Nc1ccc(Oc2ccccc2)cc1`, the “viability” value was 96.8% (inactive).

As for `Cc1nc(SCC(N)=O)[nH]c(=O)c1C`, the “viability” value is 99.5% (inactive).

As for `O=C(CSc1nc2ccccc2c(=O)[nH]1)NC1CCCCC1`, the “viability” value was 103% (inactive).

In the case of `CCOC(=O)COn1c2c(c3c4no[n+]([O-])c4ccc31)CCCC2`, the “viability” value was 90.6% (inactive).

Take `Cc1cc(=O)[nH]c(=S)[nH]1`: the “viability” value is 101% (inactive).

On to `O=C(/C=C/c1ccccc1)N1CCN(CCN2C(=O)c3cccc4cccc(c34)C2=O)CC1`, for which the “viability” value was 96.5% (inactive).

As for `COc1cc(NC(=O)C/C(C)=N/NC(=O)c2ccccn2)c(OC)cc1Cl`, the “viability” value is 80% (inactive).

On to `CCOC(=O)C(C)Sc1ncnc2c1nnn2-c1ccc(F)cc1` (centres undefined), for which the “viability” value was 88.7% (inactive).

Consider `CCOC1OC(=O)C(Cl)=C1Nc1ccccc1C` (centres undefined), for which the “viability” value was 95.3% (inactive).

As for `Cc1c[nH]c(=S)[nH]c1=O`, the “viability” value was 105% (inactive).

On to `O=C(CSc1ccccn1)NC1CCCCC1`, for which the “viability” value is 121% (inactive).

Regarding `Cc1nc(SCc2ccccc2Cl)[nH]c(=O)c1C`, the “viability” value was 100% (inactive).

Take `COC(=O)C(C)Oc1ccc(-c2nccc(-c3ccccn3)n2)cc1` (centres undefined): the “viability” value is 92.1% (inactive).

Consider `COC(=O)C1CC(=O)N(c2ccc(OCc3ccccc3Cl)cc2)C1` (centres undefined), for which the “viability” value is 96.1% (inactive).

Regarding `CN(C(=O)CSc1nc2ccccc2c(=O)[nH]1)C1CCCCC1`, the “viability” value is 88.6% (inactive).

As to `CCOC(=O)CSc1nc(C)c(C)c(=O)[nH]1`, the “viability” value is 103% (inactive).

For the compound `CCOC(=O)CNC(=O)[C@H](Cc1ccccc1)NC(=O)OCc1ccccc1`, the “viability” value is 98.7% (inactive).

As to `O=C1C(Br)=Cc2cccc3cccc1c23`, the “viability” value is 92.1% (inactive).

Take `Cc1[nH]c(=S)[nH]c(=O)c1C`: the “viability” value was 95.4% (inactive).

In the case of `CCSc1nc2ccccc2c(=O)[nH]1`, the “viability” value was 103% (inactive).

`CC[N+](C)(CC)CCCCOc1ccc2c(c1)C(=O)c1cc(OCCCC[N+](C)(CC)CC)ccc1-2`: the “viability” value was 87% (inactive).

As for `CCOC(=O)COc1ccc(/C=C2\NC(=S)N(CC)C2=O)cc1`, the “viability” value was 99.4% (inactive).

`O=C(CSc1nc2ccccc2c(=O)[nH]1)NCc1ccc(Cl)cc1`: the “viability” value was 89.5% (inactive).

For `O=c1[nH]c(=S)[nH]c2ccccc12`, the “viability” value is 96.8% (inactive).

Take `O=C(CSc1nc(O)cc(=O)[nH]1)Nc1ccccc1`: the “viability” value was 94.9% (inactive).

Take `Cc1ccc(NC(=O)C2C3/C=C\CCCCC32)cc1C` (centres undefined): the “viability” value was 101% (inactive).

As for `CC(=NCc1ccc2c(c1)OCO2)C1=C(O)c2ccccc2C1=O`, the “viability” value is 97.2% (inactive).

For `Cc1nc(SCC(=O)NC2CCCCC2)[nH]c(=O)c1C`, the “viability” value was 101% (inactive).

`CCSc1nc(C)c(C)c(=O)[nH]1`: the “viability” value is 101% (inactive).

For the compound `COC(=O)c1ccc(CNc2c(N3CCCC3)c(=O)c2=O)cc1`, the “viability” value is 97.2% (inactive).

Consider `O=C(CSc1ncccn1)NC1CCCCC1`, for which the “viability” value is 91.5% (inactive).

As for `O=C(CSc1nccc(=O)[nH]1)Nc1ccc(N2CCOCC2)cc1`, the “viability” value is 90% (inactive).

In the case of `Cc1nc(SCC(=O)N(C)c2ccccc2)[nH]c(=O)c1C`, the “viability” value was 108% (inactive).

In the case of `CCc1ccc(/C=C2/C(=O)N(C)C(=S)N2CC(=O)OC)s1`, the “viability” value is 80% (inactive).

As for `COC(=O)C(C)Oc1ccc(Cc2ncc(C(F)(F)F)cc2Cl)cc1` (centres undefined), the “viability” value is 97.9% (inactive).

As usually defined, the viability is a read-out of living cells in per cent, often relative to untreated cells.
